Data taken from the supplement of paper PMC10127200.
Counter-ions that a name gives are not always drawn.

Key:
Test in all cases: Euclidean distance of Cell Painting phenotypic profile (signed KS, 77 features) to DMSO centroid (dimensionless distance); 5 or 10 uM (library dependent); higher = stronger phenotypic change vs DMSO (phenoactivity)
Conditions in all cases: 48 h
786-O = system: 786-O
In short: (§1)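 Five cancer lines and a healthy fibroblast line received library compounds at 10 or 5 uM (library-dependent, 0.1% DMSO final) for 48 h. Stained cells were imaged confocally at 20X (9 fields/well). Harmony extracted 77 features, each scored as a signed Kolmogorov-Smirnov statistic against same-plate vehicle wells. Profiles were plate-position corrected, correlation-weighted and replicate-averaged at the top dose. Phenoactivity is the Euclidean distance from each profile to the median vehicle profile.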

A549 = system: A549
In short: as §1

DU145 = system: DU145
In short: as §1

FB = system: FB
In short: as §1

HEPG2 = system: HEPG2
In short: as §1

OVCAR4 = system: OVCAR4
In short: as §1

| SMILES | Euclidean distance (786-O) | Euclidean distance (A549) | Euclidean distance (DU145) | Euclidean distance (FB) | Euclidean distance (HEPG2) | Euclidean distance (OVCAR4) |
| --- | --- | --- | --- | --- | --- | --- |
| C[N+](C)(C)CCOC(N)=O [Carbachol] | 1.07 | 1.19 | 0.687 | 1.16 | 0.696 | 1.56 |
| CC(=O)OCC(=O)[C@@]1(O)CC[C@H]2[C@@H]3CCC4=CC(=O)CC[C@]4(C)[C@H]3C(=O)C[C@@]21C [Cortisone acetate] | 1.03 | 0.746 | 1.1 | 1.06 | 0.755 | 1.67 |
| CC(C)=CCC/C(C)=C/CC/C(C)=C/CCC(=O)OC/C=C(\C)CCC=C(C)C [Gefarnate] | 0.868 | 0.898 | 0.637 | 1.09 | 0.64 | 0.606 |
| COc1ccc([C@@H]2CC(=O)c3c(O)cc(O)cc3O2)cc1O [Hesperetin] | 1.32 | 0.944 | 1.21 | 1.47 | 1.37 | 1.23 |
| Cc1cc(/C=C/c2ccc3cc(N(C)C)ccc3[n+]2C)c(C)n1-c1ccccc1 [pyrvinium] | 5.7 | 4.29 | 5.05 | 6.77 | 3.9 | 5.35 |
| C=C1/C(=C\C=C2/CCC[C@]3(C)[C@@H]([C@H](C)/C=C/[C@@H](O)C4CC4)CC[C@@H]23)C[C@@H](O)C[C@@H]1O [Calcipotriene] | 0.625 | 1.01 | 0.941 | 2.13 | 0.91 | 1.51 |
| C1COC(NC(C2CC2)C2CC2)=N1 [Rilmenidine Phosphate] | 1.48 | 0.742 | 1.06 | 1.07 | 1.13 | 1.02 |
| Clc1ccc(CCC(Cn2ccnc2)Sc2c(Cl)cccc2Cl)cc1 (stereo unspecified) [Butoconazole] | 1.21 | 0.956 | 1.06 | 1.04 | 1.4 | 1.31 |
| COCCNc1cc(NC(=O)N2CCCc3cc(CN4CCN(C)CC4=O)c(C=O)nc32)ncc1C#N | 0.599 | 1.34 | 0.736 | 1.03 | 1.18 | 0.826 |
| CCOC(=O)OC(C)OC1=C(C(=O)Nc2ccccn2)N(C)S(=O)(=O)c2ccccc21 (stereo unspecified) [Ampiroxicam] | 1.26 | 1.35 | 0.928 | 0.606 | 0.41 | 1.47 |
| CC(C)C(=O)c1c(C(C)C)nn2ccccc12 [Ibudilast] | 0.973 | 0.58 | 0.981 | 0.71 | 0.459 | 1.29 |
| O=C(O)CCc1ccc(NCc2cccc(Oc3ccccc3)c2)cc1 | 1.31 | 1.43 | 1.69 | 1.47 | 1.25 | 1.53 |
| CCCN(CCc1cccs1)[C@H]1CCc2c(O)cccc2C1 [Rotigotine] | 0.962 | 0.896 | 0.662 | 0.9 | 0.437 | 0.97 |
| CCn1nc(C(=O)O)c(=O)c2cc3c(cc21)OCO3 [Cinoxacin] | 1.03 | 1.18 | 0.942 | 1.56 | 0.617 | 1 |
| Nc1ccc(-c2ccc3ncc4ccc(=O)n(-c5cccc(C(F)(F)F)c5)c4c3c2)cn1 [Torin 2] | 5.09 | 3.59 | 1.08 | 1.45 | 1.26 | 2.88 |
| COc1nc(C)nc(Cl)c1NC1=NCCN1 [Moxonidine] | 1.15 | 0.652 | 1.39 | 0.879 | 2.14 | 1.43 |
| CN(C)[C@@H]1C(O)=C(C(N)=O)C(=O)[C@@]2(O)C(O)=C3C(=O)c4c(O)ccc(Cl)c4[C@@H](O)[C@H]3C[C@@H]12 [Demeclocycline HCl] | 0.985 | 0.836 | 0.951 | 1.05 | 0.887 | 1.53 |
| Cc1ccccc1C(=O)Nc1ccc(C(=O)N2CCCC(N(C)C)c3ccccc32)cc1 (stereo unspecified) [Mozavaptan] | 0.843 | 0.928 | 1.17 | 0.813 | 0.445 | 0.913 |
| N=C(N)NCCC[C@H](N)C(=O)O [L-Arginine HCl (L-Arg)] | 1.3 | 0.522 | 0.828 | 0.796 | 0.566 | 1.14 |
| N#CC[C@H](C1CCCC1)n1cc(-c2ncnc3[nH]ccc23)cn1 [Ruxolitinib Phosphate] | 1.96 | 1.67 | 1.41 | 1.39 | 1.1 | 1.26 |
| C=C1CCN([C@H](C)[C@](O)(Cn2cncn2)c2ccc(F)cc2F)CC1 [Efinaconazole] | 0.843 | 0.567 | 0.723 | 0.84 | 0.73 | 0.881 |
| C[C@H](CCC(=O)O)[C@H]1CC[C@H]2[C@@H]3[C@H](O)C[C@@H]4C[C@H](O)CC[C@]4(C)[C@H]3CC[C@]12C [Chenodeoxycholic Acid] | 0.805 | 0.691 | 0.826 | 0.881 | 0.737 | 1.08 |
| CC(=O)OCC(=O)NCCCOc1cccc(CN2CCCCC2)c1 [Roxatidine Acetate HCl] | 1.32 | 0.853 | 0.769 | 0.72 | 0.711 | 0.763 |

| SMILES | Euclidean distance (786-O) | Euclidean distance (A549) | Euclidean distance (DU145) | Euclidean distance (FB) | Euclidean distance (HEPG2) | Euclidean distance (OVCAR4) |
| --- | --- | --- | --- | --- | --- | --- |
| C[C@H]1O[C@H](O[C@H]2[C@H](O)[C@@H](O)[C@@H](O[C@H]3[C@H](O)[C@@H](O)C(O)O[C@@H]3CO)O[C@@H]2CO)[C@H](O)[C@@H](O)[C@@H]1N[C@H]1C=C(CO)[C@@H](O)[C@H](O)[C@H]1O (stereo partly specified) [Acarbose] | 1.5 | 1.91 | 1.47 | 1.59 | 0.847 | 1.46 |
| CC(=O)Nc1ccc(CC(=O)O)cc1 [Actarit] | 1.12 | 0.862 | 0.902 | 1.09 | 0.464 | 0.872 |
| Cn1c(=O)cc(N2CCC[C@@H](N)C2)n(Cc2cc(F)ccc2C#N)c1=O [Trelagliptin] | 0.94 | 0.495 | 0.985 | 0.998 | 0.668 | 0.953 |
| O=C(/C=C/c1ccc(O)c(O)c1)O[C@H](Cc1ccc(O)c(O)c1)C(=O)O [Rosmarinic acid] | 0.778 | 0.874 | 0.818 | 0.847 | 0.532 | 0.722 |
| C=C1[C@H](CO)[C@@H](O)C[C@@H]1n1cnc2c(=O)[nH]c(N)nc21 [Entecavir] | 1.46 | 1.16 | 1.05 | 1.14 | 1.35 | 1.15 |
| O=C(NC(NC(=S)Nc1ccc(F)c([N+](=O)[O-])c1)C(Cl)(Cl)Cl)C(c1ccccc1)c1ccccc1 (stereo unspecified) | 1.02 | 2.27 | 1.38 | 1.49 | 1.56 | 1.25 |
| CCN(CC)CC(=O)Nc1c(C)cccc1C [Lidocaine hydrochloride] | 0.709 | 0.8 | 0.919 | 0.862 | 0.656 | 1.35 |
| CN[C@@H]1[C@@H](O)[C@@H](O[C@@H]2[C@@H](O)[C@H](O[C@H]3OC(CN)=CC[C@H]3N)[C@@H](N)C[C@H]2N)OC[C@]1(C)O [Sisomicin sulfate] | 1.2 | 1.53 | 0.985 | 0.996 | 0.672 | 1.05 |
| COc1cc2c(cc1-c1c(C)noc1C)ncc1[nH]c(=O)n([C@H](C)c3ccccn3)c12 | 2.62 | 2.24 | 1.84 | 3.75 | 1.77 | 2.03 |
| Cc1cc(Nc2ncc(Cl)c(Nc3ccccc3S(=O)(=O)C(C)C)n2)c(OC(C)C)cc1C1CCNCC1 [Ceritinib (LDK378)] | 6.15 | 4.94 | 7.35 | 6.34 | 4.96 | 5.69 |
| Cn1cnc([N+](=O)[O-])c1Sc1ncnc2[nH]cnc12 [Azathioprine] | 0.644 | 0.642 | 1.33 | 1.04 | 2.09 | 0.817 |
| CCCCN(CCCC)CC(O)c1cc(Cl)cc2c1-c1ccc(Cl)cc1/C2=C/c1ccc(Cl)cc1 (stereo unspecified) [Lumefantrine] | 1.17 | 1.42 | 0.953 | 0.94 | 0.895 | 0.763 |
| C[C@H]1CO[C@@H]2Cn3cc(C(=O)NCc4ccc(F)cc4F)c(=O)c(O)c3C(=O)N12 | 1.14 | 1.26 | 0.669 | 0.944 | 0.626 | 0.809 |
| O=C(O)c1cc(-c2ccccc2)nc2ccccc12 [Cinchophen] | 1.16 | 1.12 | 1.3 | 1.12 | 1.47 | 0.992 |
| CN1CCN(CCCN2c3ccccc3Sc3ccc(C(F)(F)F)cc32)CC1 [Trifluoperazine 2HCl] | 2.52 | 2.25 | 1.58 | 2.19 | 3.04 | 1.8 |
| CN(C)CCOC(=O)C(c1ccccc1)C1(O)CCCC1 (stereo unspecified) [Cyclopentolate Hydrochloride] | 1.16 | 0.28 | 0.841 | 1.15 | 0.601 | 1.57 |
| C/C(=C\c1ccc(C(=O)O)cc1)c1ccc2c(c1)C(C)(C)CCC2(C)C [TTNPB (Arotinoid Acid)] | 0.687 | 1.39 | 1.07 | 2.49 | 1.61 | 1.35 |
| O=C(O)CSCC(=O)NC1CCSC1=O (stereo unspecified) [Erdosteine] | 0.988 | 1.09 | 1.06 | 1.07 | 1.27 | 1.1 |
| CN(C)CCc1c[nH]c2ccc(Cn3cncn3)cc12 [Rizatriptan Benzoate] | 1.43 | 1.08 | 1.46 | 2.54 | 1.06 | 2.42 |
| COC1=CC(c2cc3ccccc3[nH]2)=N/C1=C\c1[nH]c(C)cc1C [Obatoclax Mesylate (GX15-070)] | 4.8 | 4.59 | 2.78 | 4.82 | 3.8 | 3.71 |
| CN(C)c1ccc(-c2nc3ncc(Cl)c(N4CCN(CC(=O)Nc5nccs5)CC4)c3[nH]2)cc1 | 1.74 | 1.55 | 1.32 | 1.56 | 0.715 | 1.59 |
| C[C@H](NCc1ccc(OCc2cccc(F)c2)cc1)C(N)=O [Safinamide Mesylate] | 0.672 | 0.63 | 0.559 | 0.645 | 0.55 | 1.14 |
| C=C(C)[C@@H]1CC[C@]2(CO)CC[C@]3(C)[C@H](CC[C@@H]4[C@@]5(C)CC[C@H](O)C(C)(C)[C@@H]5CC[C@]43C)[C@@H]12 [Betulin] | 1.24 | 0.846 | 1.07 | 1.2 | 0.765 | 1.1 |
